From PubChem BioAssay AID1159580 (chemical genetic matrix, 2015)
Out of some 5,500 compounds screened, about 2,000 (36%) were called active. Roughly 18% stayed inconclusive and do not appear here. The list shows a part of the results. Values without a mark were called inactive. Cut-off read from the data, not from the text of the source: active = normalized growth mostly below about 0.91 (no sharp cut-off); inconclusive = no clear call, values can overlap the other calls; inactive = mostly above about 0.92.

Assay: chemical genetic growth profiling, strain panel (AID 1159580);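 note: tested at 20 µM; growth read once vehicle control cultures reached saturation at 30 °C; 1 = growth at the plate median or of vehicle wells; lower values mean less growth of the strain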
Conditions: S. cerevisiae deletion strains, growth OD
[1] = locus YHR030C, strain SLT2, active compounds read low

SMILES: CCOc1ccc2nc3cc(N)ccc3c(N)c2c1
- normalized growth (locus YAL021C, strain ccr4, active compounds read low): 0.749 (active)
- normalized growth (locus YAL026C, strain drs2, active compounds read low): 0.607 (active)
- normalized growth (locus YAL030W, strain snc1, active compounds read low): 0.63 (active)
- normalized growth (locus YBL061C, strain skt5, active compounds read low): 0.745 (active)
- normalized growth (locus YBR009C, strain hhf1, active compounds read low): 0.353 (active)
- normalized growth (locus YBR023C, strain chs3, active compounds read low): 0.721 (active)
- normalized growth (locus YBR171W, strain sec66, active compounds read low): 1.07
- normalized growth (locus YBR231C, strain swc5, active compounds read low): 0.702 (active)
- normalized growth (locus YBR279W, strain paf1, active compounds read low): 0.51 (active)
- normalized growth (locus YCL011C, strain gbp2, active compounds read low): 0.447 (active)
- normalized growth (locus YCL016C, strain dcc1, active compounds read low): 0.462 (active)
- normalized growth (locus YCL061C, strain MRC1, active compounds read low): 0.846 (active)
- normalized growth (locus YCL069W, strain vba3, active compounds read low): 0.834 (active)
- normalized growth (locus YCR088W, strain abp1, active compounds read low): 0.695 (active)
- normalized growth (locus YDL005C, strain med2, active compounds read low): 0.981
- normalized growth (locus YDL040C, strain nat1, active compounds read low): 0.779 (active)
- normalized growth (locus YDR001C, strain nth1, active compounds read low): 0.94
- normalized growth (locus YDR069C, strain doa4, active compounds read low): 0.696 (active)
- normalized growth (locus YDR137W, strain rgp1, active compounds read low): 0.985
- normalized growth (locus YDR159W, strain sac3, active compounds read low): 1.06
- normalized growth (locus YDR195W, strain ref2): 0.823 (active)
- normalized growth (locus YDR297W, strain sur2, active compounds read low): 0.705 (active)
- normalized growth (locus YDR334W, strain swr1, active compounds read low): 1.03
- normalized growth (locus YDR335W, strain msn5, active compounds read low): 0.907 (active)
- normalized growth (locus YDR392W, strain spt3, active compounds read low): 0.803
- normalized growth (locus YEL003W, strain gim4, active compounds read low): 0.534 (active)
- normalized growth (locus YEL037C, strain rad23, active compounds read low): 0.785 (active)
- normalized growth (locus YEL061C, strain CIN8 (second series), active compounds read low): 0.997
- normalized growth (locus YER015W, strain faa2, active compounds read low): 0.641 (active)
- normalized growth (locus YER016W, strain bim1, active compounds read low): 0.679 (active)
- normalized growth (locus YER111C, strain swi4, active compounds read low): 0.987
- normalized growth (locus YER155C, strain BEM2 (second series), active compounds read low): 0.856 (active)
- normalized growth (locus YFR010W, strain ubp6, active compounds read low): 0.683 (active)
- normalized growth (locus YGL167C, strain pmr1, active compounds read low): 1.03
- normalized growth (locus YGL173C, strain kem1, active compounds read low): 0.677 (active)
- normalized growth (locus YGL227W, strain vid30, active compounds read low): 0.754 (active)
- normalized growth (locus YGL240W, strain doc1, active compounds read low): 1.06
- normalized growth (locus YGL253W, strain hxk2, active compounds read low): 0.761 (active)
- normalized growth (locus YHR013C, strain ard1, active compounds read low): 0.747 (active)
- normalized growth (locus YHR027C, strain rpn1, active compounds read low): 0.618 (active)
- normalized growth [1]: 0.967
- normalized growth (locus YHR079C, strain IRE1, active compounds read low): 0.89
- normalized growth (locus YHR142W, strain chs7, active compounds read low): 0.801 (active)
- normalized growth (locus YJL092W, strain hpr5, active compounds read low): 0.803 (active)
- normalized growth (locus YJL095W, strain BCK1 (second series), active compounds read low): 0.785 (active)
- normalized growth (locus YJL095W, strain BCK1, active compounds read low): 0.935
- normalized growth (locus YJL115W, strain asf1, active compounds read low): 0.987
- normalized growth (locus YJL129C, strain trk1, active compounds read low): 0.648 (active)
- normalized growth (locus YJL154C, strain vps35, active compounds read low): 0.97
- normalized growth (locus YJL164C, strain tpk1, active compounds read low): 0.379 (active)
- normalized growth (locus YJL166W, strain qcr8, active compounds read low): 0.583 (active)
- normalized growth (locus YJL187C, strain SWE1, active compounds read low): 0.846 (active)
- normalized growth (locus YJR066W, strain TOR1, active compounds read low): 0.851
- normalized growth (locus YKL160W, strain elf1, active compounds read low): 0.733 (active)
- normalized growth (locus YKR026C, strain gcn3, active compounds read low): 0.864 (active)
- normalized growth (locus YKR091W, strain srl3, active compounds read low): 0.875 (active)
- normalized growth (locus YLL001W, strain dnm1, active compounds read low): 0.662 (active)
- normalized growth (locus YLL026W, active compounds read low): 0.508 (active)
- normalized growth (locus YLL041C, strain sdh2, active compounds read low): 0.863 (active)
- normalized growth (locus YLR027C, strain aat2, active compounds read low): 0.481 (active)
- normalized growth (locus YLR113W, strain HOG1, active compounds read low): 0.961
- normalized growth (locus YLR221C, strain rsa3, active compounds read low): 0.541 (active)
- normalized growth (locus YLR258W, strain gsy2, active compounds read low): 0.529 (active)
- normalized growth (locus YLR262C, strain YPT6 (second series), active compounds read low): 0.891
- normalized growth (locus YLR320W, strain mms22, active compounds read low): 0.742 (active)
- normalized growth (locus YLR342W, strain FKS1, active compounds read low): 0.866 (active)
- normalized growth (locus YLR357W, strain rsc2, active compounds read low): 1.09
- normalized growth (locus YLR370C, strain arc18, active compounds read low): 0.704 (active)
- normalized growth (locus YLR384C, strain iki3, active compounds read low): 0.85 (active)
- normalized growth (locus YML120C, strain ndi1, active compounds read low): 0.252 (active)
- normalized growth (locus YMR058W, strain fet3, active compounds read low): 0.587 (active)
- normalized growth (locus YMR125W, strain sto1, active compounds read low): 0.892
- normalized growth (locus YMR129W, active compounds read low): 0.659 (active)
- normalized growth (locus YMR205C, strain PFK2, active compounds read low): 0.751 (active)
- normalized growth (locus YMR231W, strain pep5, active compounds read low): 0.883 (active)
- normalized growth (locus YNL071W, strain lat1, active compounds read low): 0.909 (active)
- normalized growth (locus YNL183C, strain NPR1, active compounds read low): 0.875
- normalized growth (locus YNL209W, strain ssb2, active compounds read low): 0.53 (active)
- normalized growth (locus YNL248C, strain rpa49, active compounds read low): 0.827 (active)
- normalized growth (locus YNL322C, strain KRE1 (second series), active compounds read low): 1
- normalized growth (locus YNR049C, strain mso1, active compounds read low): 1
- normalized growth (locus YOR001W, strain rrp6, active compounds read low): 0.365 (active)
- normalized growth (locus YOR070C, strain gyp1, active compounds read low): 0.607 (active)
- normalized growth (locus YOR080W, strain dia2, active compounds read low): 0.876 (active)
- normalized growth (locus YOR083W, strain WHI5, active compounds read low): 0.58 (active)
- normalized growth (locus YOR106W, strain vam3, active compounds read low): 0.489 (active)
- normalized growth (locus YOR231W, strain MKK1, active compounds read low): 0.901
- normalized growth (locus YOR265W, strain rbl2, active compounds read low): 0.61 (active)
- normalized growth (locus YOR270C, strain vph1, active compounds read low): 0.707 (active)
- normalized growth (locus YOR290C, strain snf2, active compounds read low): 0.441 (active)
- normalized growth (locus YPL051W, strain arl3, active compounds read low): 0.653 (active)
- normalized growth (locus YPL078C, strain atp4, active compounds read low): 0.813 (active)
- normalized growth (locus YPL106C, strain sse1, active compounds read low): 0.719 (active)
- normalized growth (locus YPL240C, strain hsp82, active compounds read low): 0.623 (active)
- normalized growth (locus YPL256C, strain CLN2, active compounds read low): 1.03

SMILES: COc1ccc(Oc2cc(C)nc3ccccc23)cc1
- normalized growth (locus YAL013W, strain DEP1, active compounds read low): 1.01
- normalized growth (locus YBR229C, strain ROT2, active compounds read low): 1
- normalized growth (locus YDL101C, strain DUN1, active compounds read low): 1.02
- normalized growth (locus YDL134C, strain PPH21, active compounds read low): 0.989
- normalized growth (locus YDR150W, strain NUM1, active compounds read low): 1.02
- normalized growth (locus YEL061C, strain CIN8, active compounds read low): 0.884 (active)
- normalized growth (locus YGR078C, strain PAC10, active compounds read low): 1.01
- normalized growth [1]: 0.269 (active)
- normalized growth (locus YHR087W, strain rtc3, active compounds read low): 0.999
- normalized growth (locus YJR043C, strain POL32, active compounds read low): 1
- normalized growth (locus YJR075W, strain HOC1, active compounds read low): 1.02
- normalized growth (locus YKL190W, strain CNB1, active compounds read low): 0.906 (active)
- normalized growth (locus YLR039C, strain RIC1, active compounds read low): 0.606 (active)
- normalized growth (locus YLR058C, strain SHM2 (second series), active compounds read low): 1
- normalized growth (locus YLR085C, strain ARP6, active compounds read low): 0.527 (active)
- normalized growth (locus YLR262C, strain YPT6, active compounds read low): 0.701 (active)
- normalized growth (locus YML094W, strain GIM5, active compounds read low): 0.941
- normalized growth (locus YMR219W, strain ESC1, active compounds read low): 1.01
- normalized growth (locus YMR263W, strain SAP30, active compounds read low): 1.02
- normalized growth (locus YNL153C, strain GIM3, active compounds read low): 0.991
- normalized growth (locus YNL298W, strain CLA4 (second series), active compounds read low): 0.876
- normalized growth (locus YNL322C, strain KRE1, active compounds read low): 1.01
- normalized growth (locus YNR030W, strain Alg12, active compounds read low): 0.967
- normalized growth (locus YPL055C, strain LGE1, active compounds read low): 1.02
- normalized growth (locus YPL241C, strain CIN2, active compounds read low): 0.845 (active)
- normalized growth (locus YPR135W, strain CTF4, active compounds read low): 0.397 (active)
